Source: PubChem
Hits are enriched below; roughly 19% of the tested compounds scored in any of these assays.
HT1080NT lethal: kills 2HG-producing HT-1080-NT fibrosarcoma cells; HT-1080-NT fibrosarcoma viability, CellTiter-Glo ATP luminescence, 48 h; AID 686970; actives 1.6% (n = 360,000); Potency, µM (titrated, usually from 46.1 µM), hits mostly cytotoxic;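 further: NT is the 2HG producing partner of a matched IDH1 knockdown line; nearly all actives have a fitted effect of over 55% in size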
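A 48-hour cytotoxicity screen used HT-1080-NT cells plated 2 hours before compound delivery. ATP-based CellTiter-Glo luminescence measured viability, normalized to DMSO and no-cell controls.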
DT40 TDP1 no CPT: qHTS for Inhibitors of human tyrosyl-DNA phosphodiesterase 1 (TDP1): qHTS in cells in absence of CPT. Potency, µM (highest dose often 46.2 µM), usual class: inhibitors. AID 686978, 2013. DT40 Tdp1-/- hTDP1 cells, no CPT, ATP luminescence, 48 h. actives 15% (n = 420,000); further: nearly all actives have a fitted effect of over 55% in size
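Growth kinetics read by CellTiter-Glo luminescence after ≥48 hr at 37 °C. Cells: DT40 Tdp1-/- stably carrying human TDP1, 400 per well, compound exposure in the absence of CPT (DMSO vehicle).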
KB-V1 MDR tox: KB-V1 MDR subline cytotoxicity | KB-V1 MDR cells viability, CellTiter-Glo, 72 h | Potency, µM (doses to about 46.1 µM), actives largely listed as cytotoxic | actives 3.4% (n = 400,000) | AID 1347076; further: nearly all actives have a fitted effect of over 60% in size
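Compound-treated KB-V1 multidrug-resistant cells, 72 h, 37 degrees C; viability by CellTiter-Glo. Fitted qHTS curves give the values.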
DT40 TDP1 CPT: DT40-hTDP1 cell growth loss with CPT | chicken DT40 Tdp1-/-;hTDP1 cells + 20 nM CPT, ATP luminescence, 48 h | Potency, µM (series often up to 46.2 µM), hits mostly inhibitors | actives 12% (n = 420,000); further: nearly all actives have a fitted effect of over 55% in size
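Cell growth measured by CellTiter-Glo luminescence after a minimum 48 h, 37 C compound exposure with 20 nM CPT in Tdp1-knockout DT40 cells stably expressing hTDP1, seeded 400/well; qHTS titration format.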
KB-3-1 tox: kills parental KB-3-1 adenocarcinoma cells. actives 1.4% (n = 400,000). KB-3-1 viability, CellTiter-Glo ATP luminescence, 72 h. Potency, µM (series often up to 46.1 µM), hits mostly cytotoxic; further: nearly all actives have a fitted effect of over 60% in size
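Here the drug-naive KB-3-1 line serves as comparator for MDR sub-line selectivity; cells received compound titrations, 72 h at 37 °C, then CellTiter-Glo readout.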
HT1080 IDH1KD tx: kills HT-1080 cells with IDH1 knockdown; HT-1080 IDH1 knockdown viability, ATP luminescence, 48 h; Potency, µM (series often up to 46.1 µM), usual class: cytotoxic; actives 2% (n = 360,000); AID 686971
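% activity derives from luminescence (CellTiter-Glo), normalised to DMSO and no-cell wells. HT-1080-IDH1KD cells, 750/well, had 48 h compound exposure at 37 °C.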
Large screens that a line does not name were inactive. The call rests on the fitted dose curve; in most records, active means well fitted curve in the direction sought with a large enough effect; inconclusive means small, poorly fitted or top-dose-only effect, or another doubt; inactive means no such curve, though single readings can be large; an effect the other way counts as inactive or inconclusive.

O=C(Nc1ccc(O)c(-c2nc3ccccc3s2)c1)c1cc(=O)c2ccccc2o1	DT40 TDP1 no CPT 8.2µM, DT40 TDP1 CPT 9.2µM, KB-3-1 tox inconclusive
COc1ccc(C(=O)ON=C2C=C(C)C(=O)C(C)=C2)cc1	DT40 TDP1 no CPT 23.1µM, DT40 TDP1 CPT 13µM
Cc1nn(C)cc1CN1CCOc2ccc(CN3CCC(Oc4cccnc4)CC3)cc2C1	DT40 TDP1 no CPT inconclusive (no result: HT1080NT lethal, KB-V1 MDR tox, KB-3-1 tox, HT1080 IDH1KD tx)
CC(C)(C)N(Cc1ccccc1)C(=O)COC(=O)c1ccccc1SCC(=O)N1CCCC1	DT40 TDP1 no CPT inconclusive, KB-V1 MDR tox 21µM, DT40 TDP1 CPT inconclusive
CC(C)(C)N1C(=O)Cc2c1nc(N)c1c(N)nc(N3CCCCC3CO)c(C#N)c21 (stereo not drawn)	DT40 TDP1 no CPT 18µM, KB-V1 MDR tox inconclusive, DT40 TDP1 CPT 21µM, KB-3-1 tox inconclusive
CCn1c2ccccc2c2cc(NC(=O)CSc3nnnn3-c3ccccc3)ccc21	DT40 TDP1 no CPT inconclusive
CCOC(=O)c1cc(S(=O)(=O)NCc2ccc(OC)cc2)[nH]n1	none (no result: HT1080NT lethal, HT1080 IDH1KD tx)
COc1cc(NC(=O)CSc2cc(C)c3cc(C)cc(C)c3n2)c(C(=O)O)cc1OC	none
Cc1ccc(-c2c3c(=O)n(C)c(=O)n(C)c3c3n2-c2ccccc2NC3c2ccc(C)cc2O)cc1 (stereo not drawn)	DT40 TDP1 no CPT 20.6µM, DT40 TDP1 CPT 20.6µM, KB-3-1 tox inconclusive (no result: HT1080NT lethal, HT1080 IDH1KD tx)
CC(C)Cn1cnc2c(c(-c3ccccc3)c(-c3ccccc3)n2Cc2ccco2)c1=N	HT1080NT lethal inconclusive, DT40 TDP1 no CPT 18µM, KB-V1 MDR tox inconclusive, DT40 TDP1 CPT 21µM, KB-3-1 tox inconclusive, HT1080 IDH1KD tx 16µM
Cc1cc(C)c(C(=O)COC(=O)c2c(C)noc2C)cc1C	DT40 TDP1 no CPT inconclusive
CCc1ccc(-n2c(=O)c3c4c(sc3n(CC(=O)NC(C)CC)c2=O)CCCC4)cc1 (stereo not drawn)	none (no result: HT1080NT lethal, HT1080 IDH1KD tx)
Cn1c(SCC(=O)NC2CCCC2)nnc1C(F)(F)F	none
CCOc1ccc(CCNC(=O)CCOc2cc(C)ccc2C)cc1OCC	DT40 TDP1 no CPT 18µM, KB-V1 MDR tox inconclusive, DT40 TDP1 CPT inconclusive
CCCNC(=O)NC(=O)CSc1cccc(C(F)(F)F)c1	DT40 TDP1 no CPT inconclusive
CCOC(=O)c1c(NC(C)=O)sc2c(OCC(O)CN(CC)CC)c(Br)ccc12 (stereo not drawn)	DT40 TDP1 no CPT 21µM, DT40 TDP1 CPT inconclusive, HT1080 IDH1KD tx inconclusive
CCN(CC(=O)NC(C)C)C(=O)C(CCSC)NC(=O)c1cccc(C)c1 (stereo not drawn)	KB-V1 MDR tox 23µM
CC(C)c1nnc(NC(=O)C2CCCN2C(=O)Nc2cccc(Cl)c2)s1 (stereo not drawn)	none
CCc1nnc(NC(=O)c2ccc(S(=O)(=O)N(C)c3ccccc3)cc2)o1	DT40 TDP1 no CPT 4.6µM, DT40 TDP1 CPT 12µM, KB-3-1 tox inconclusive, HT1080 IDH1KD tx inconclusive
Cc1ccc2nc(-c3ccc(NC(=O)c4ccc(S(C)(=O)=O)cc4)cc3)sc2c1	DT40 TDP1 no CPT inconclusive, DT40 TDP1 CPT 21µM (no result: HT1080NT lethal, KB-V1 MDR tox, KB-3-1 tox, HT1080 IDH1KD tx)
CSC1=C(C#N)C(=O)NC(c2ccccc2O)S1 (stereo not drawn)	none
Cc1ccccc1C(=O)Nc1ccc(S(=O)(=O)N2CCCC2)cc1	DT40 TDP1 no CPT inconclusive, KB-V1 MDR tox inconclusive
CCc1ccc(NC(=O)Cn2ccn(-c3ccc(OC)cc3)c(=O)c2=O)cc1	none (no result: HT1080NT lethal, KB-V1 MDR tox, KB-3-1 tox, HT1080 IDH1KD tx)
COc1cccc(-c2noc(-c3ccc(Br)o3)n2)c1	none
C/C(=N/NC(=O)c1ccco1)c1ccc(Br)s1	none
C=CCn1cc(C(=O)OC)c(=O)c2cc(S(=O)(=O)N(CC)CC)ccc21	none
CC(=O)c1cc(-c2ccccc2)n(CCC(=O)NCc2ccc(C)cc2)c1C	DT40 TDP1 no CPT inconclusive, DT40 TDP1 CPT inconclusive (no result: HT1080NT lethal, HT1080 IDH1KD tx)
Oc1cccc(/C=N/NC(=S)NCCN2CCOCC2)c1O	DT40 TDP1 no CPT 5.8µM, DT40 TDP1 CPT 7.3µM, KB-3-1 tox inconclusive
CCc1ccc(S(=O)(=O)c2cn(C)c3cc(N4CCC(C)CC4)c(F)cc3c2=O)cc1	DT40 TDP1 no CPT 15µM, DT40 TDP1 CPT 15µM (no result: HT1080NT lethal, HT1080 IDH1KD tx)
OCCNc1nc(Nc2ccccc2)nc2ccccc12	DT40 TDP1 no CPT 13µM, KB-V1 MDR tox inconclusive, DT40 TDP1 CPT 10µM
COc1ccc(NS(=O)(=O)c2ccc3nc(COc4cccc5ccccc45)[nH]c3c2)cc1	DT40 TDP1 no CPT 21µM, KB-V1 MDR tox inconclusive, DT40 TDP1 CPT 16µM, KB-3-1 tox inconclusive, HT1080 IDH1KD tx inconclusive
O=C(Nc1ccc(C(F)(F)F)cc1)c1cccnc1N1CCOCC1	DT40 TDP1 no CPT inconclusive, KB-V1 MDR tox 16µM, HT1080 IDH1KD tx inconclusive
COc1ccc(O)c(C2Nc3ccccc3-n3c(-c4ccccc4)c4c(=O)n(C)c(=O)n(C)c4c32)c1 (stereo not drawn)	DT40 TDP1 no CPT 18.4µM, KB-V1 MDR tox inconclusive, DT40 TDP1 CPT 9.2µM (no result: HT1080NT lethal, HT1080 IDH1KD tx)
Cc1ccc(-c2cc(Cc3ccccc3)c(=O)[nH]n2)cc1	DT40 TDP1 no CPT inconclusive, DT40 TDP1 CPT inconclusive
O=C1c2ccccc2C(Nc2ccc(S(=O)(=O)N3CCCCCC3)cc2)N1Cc1ccco1 (stereo not drawn)	DT40 TDP1 no CPT 16µM, DT40 TDP1 CPT 21µM
CCCCCNC(=O)C(CCc1ccccc1)n1c(=O)c(-c2cc3ccccc3[nH]2)nc2ccccc21 (stereo not drawn)	DT40 TDP1 no CPT inconclusive, DT40 TDP1 CPT inconclusive, HT1080 IDH1KD tx inconclusive
Cc1cccc(CN2C(=O)c3ccccc3Sc3ccc(C(=O)NCc4cccs4)cc32)c1	none (no result: HT1080NT lethal, KB-V1 MDR tox, KB-3-1 tox, HT1080 IDH1KD tx)
CCOc1ccc(C(=O)COC(=O)c2nc3nccc(C)n3n2)cc1	none
CC(=O)Nc1ccc2c(c1)CCc1ccccc1-2	none
Cc1cc(C)n(CCC(=O)N/N=C/c2ccc(O)cc2O)n1	DT40 TDP1 no CPT 23µM, DT40 TDP1 CPT inconclusive, HT1080 IDH1KD tx inconclusive
